Assay outcomes: PubChem BioAssay, several laboratories
MazEF act: increases E. coli MazEF RNase cleavage of RNA | FAM/BHQ RNA-DNA oligo cleavage fluorescence, 5 h | activation, % at 20 µM | 0.32% of 350,000 active | AID 504720; in the data active = activation above about 50%
Target sequence (P0AE70 whole entry, looked up): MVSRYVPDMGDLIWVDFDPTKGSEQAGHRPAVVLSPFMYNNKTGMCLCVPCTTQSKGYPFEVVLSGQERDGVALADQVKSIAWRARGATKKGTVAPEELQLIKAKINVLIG
PfHsp40 rescue: rescue of PfHsp40-mediated yeast toxicity; growth rescue, % at 12.5 µM; AID 504582; S. cerevisiae expressing PfHsp40, growth rescue, ATP luminescence; 0.68% of 340,000 active; in the data active = growth rescue above about 28%, passing the limit was not always enough; inconclusive = no clear call, values can overlap the other calls;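 note: yeast W303a lacking pdr1 and pdr3 grown in galactose medium; growth measured after three days at 30 °C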
PriA SSB inh: inhibitors of Klebsiella pneumoniae PriA binding to SSB C-terminal tail | AlphaScreen SSBct-PriA binding, biotinylated peptide | inhibition, % at 33 µM | 0.6% of 430,000 active; in the data active = inhibition mostly above about 37%, no sharp cut-off; inactive = mostly below about 20%;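 note: plate controls were negative control peptide for no effect and reference peptide for full effect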
PrPC surface inh: reduces human prion protein on the cell surface | 0.43% of 370,000 active | cell surface PrPC, TR-FRET read-out | AID 720596 | inhibition, % at 13.8 µM; in the data active = inhibition above about 24%; note: 0% = median of the test wells and 100% = reference compound wells
PrP 5UTR inh: inhibition of PrP 5' UTR reporter expression | cell-based PrP 5' UTR mRNA reporter, plate reader | 0.35% of 340,000 active | inhibition, % (no concentration beside the values) | AID 488862; in the data active = inhibition above about 52%; note: 0 = median of the neutral control wells
PrP UTR cherry: prion 5' UTR mRNA inhibition, cherry-pick retest | shares compounds with PrP 5UTR inh | cell-based prion protein 5' UTR reporter, plate reader | inhibition, % at 2.5 µM | 48% of 1,100 active | AID 504592; in the data active = inhibition above about 54%; inconclusive = no clear call, values can overlap the other calls
* hit, by the source's call. The list is not random: actives were taken first. Their share in the collection is about 1.8%.

How did Cn1ccnc1SCC(=O)NCC(=O)Nc1ccc(F)c(F)c1F do in these assays?
MazEF act: 2; PfHsp40 rescue: 2; PriA SSB inh: -10; PrPC surface inh: -5; PrP 5UTR inh: -15

What do the screens show for `CCN(CC)CCOC(=O)/C=C/c1ccccc1`?
MazEF act: 7; PfHsp40 rescue: 0; PriA SSB inh: -10; PrPC surface inh: -2; PrP 5UTR inh: -17

Results for Nc1ccc(-c2cc3ccccc3c(=O)o2)cc1 ?
MazEF act: 6; PfHsp40 rescue: 7; PriA SSB inh: -3; PrPC surface inh: -10; PrP 5UTR inh: 70*; PrP UTR cherry: 68*

Results for CCOc1ccccc1C(=O)N1CCN(c2ccc(C(F)(F)F)cn2)CC1 ?
MazEF act: 6; PfHsp40 rescue: 2; PriA SSB inh: -8; PrPC surface inh: 3; PrP 5UTR inh: 62*; PrP UTR cherry: 8

What do the screens show for `OCC1=C[C@@H](O)[C@@H]2C=CO[C@@H](O[C@@H]3O[C@H](CO)[C@@H](O)[C@H](O)[C@H]3O)[C@H]12`?
MazEF act: 16; PfHsp40 rescue: 0; PriA SSB inh: -3; PrPC surface inh: 3; PrP 5UTR inh: 65*; PrP UTR cherry: 4

Results for COc1ccc(N2CCN(C(=O)Cc3ncc(C(F)(F)F)cc3Cl)CC2)cc1 ?
MazEF act: 2; PfHsp40 rescue: 1; PriA SSB inh: 6; PrPC surface inh: 6; PrP 5UTR inh: -13

What do the screens show for `COc1ccc(C(C)=O)cc1NC(=O)c1nnn(-c2ccccc2)c1N`?
PriA SSB inh: -9

What do the screens show for `COC(=O)CS(=O)(=O)c1nnc([C@H](Cc2ccccc2)NC(=O)OC(C)(C)C)o1`?
MazEF act: 5; PfHsp40 rescue: 0; PriA SSB inh: 12; PrPC surface inh: 3; PrP 5UTR inh: 16

Results for CC(=O)C(C=Nc1cc(-c2ccc(C)cc2)nn1-c1ccccc1)=C(C)O ?
PriA SSB inh: 0

Results for N=C(N)SCCc1cccc(CCSC(=N)N)c1 ?
MazEF act: 3; PfHsp40 rescue: 1; PriA SSB inh: -3; PrPC surface inh: -3; PrP 5UTR inh: 71*; PrP UTR cherry: -21

What do the screens show for `CCOC(=O)N1CCN(C(=O)C(CC)n2nc(C)c3sc4ccccc4c3c2=O)CC1` (centres undefined)?
MazEF act: 4; PfHsp40 rescue: -2; PriA SSB inh: -9; PrPC surface inh: 3; PrP 5UTR inh: 81*; PrP UTR cherry: -9

What do the screens show for `Cc1ccc(SC(C)c2nc(-c3ccccc3)no2)cc1` (centres undefined)?
MazEF act: 1; PfHsp40 rescue: 0; PriA SSB inh: -70; PrPC surface inh: 6; PrP 5UTR inh: 75*; PrP UTR cherry: -13

How did Cc1ccc(S(=O)(=O)NNC(=O)c2c(O)c3ccccc3[nH]c2=O)cc1 do in these assays?
MazEF act: -3; PfHsp40 rescue: -2; PriA SSB inh: -5; PrPC surface inh: -2; PrP 5UTR inh: -20

Results for Cc1ccc(/C=C2/SC(=S)N(c3ccc(S(=O)(=O)Nc4nccs4)cc3)C2=O)cc1 ?
MazEF act: -8; PfHsp40 rescue: -1; PriA SSB inh: -5; PrPC surface inh: -6; PrP 5UTR inh: 83*; PrP UTR cherry: -35

What do the screens show for `O=C(NN1C(=O)C2C3C=CC(C4CC34)C2C1=O)c1ccc(Br)cc1` (centres undefined)?
MazEF act: 5; PfHsp40 rescue: -1; PriA SSB inh: 4; PrPC surface inh: 6; PrP 5UTR inh: 58*; PrP UTR cherry: 68*

What do the screens show for `COc1ccc(-c2nc(-c3ccccn3)no2)cc1`?
MazEF act: 30; PfHsp40 rescue: 1; PriA SSB inh: -13; PrPC surface inh: -9; PrP 5UTR inh: 91*; PrP UTR cherry: 91*

What do the screens show for `Cc1nc(SCC(=O)Nc2nc3ccccc3s2)c(C#N)c(C)c1C`?
MazEF act: -1; PfHsp40 rescue: 1; PriA SSB inh: -6; PrPC surface inh: -8; PrP 5UTR inh: 93*; PrP UTR cherry: 93*

What do the screens show for `CC(=O)Nc1ccc(SCC(=O)c2c(N)n(Cc3ccccc3)c(=O)n(C)c2=O)cc1`?
MazEF act: -16; PfHsp40 rescue: 0; PriA SSB inh: 2; PrPC surface inh: 1; PrP 5UTR inh: -9

Results for CC1CCN(C(=O)COC(=O)Cc2ccc(Br)cc2)CC1 ?
MazEF act: -5; PfHsp40 rescue: 0; PriA SSB inh: -15; PrPC surface inh: 3; PrP 5UTR inh: -3

Results for O=C(CSc1nccn1Cc1ccccc1)Nc1ccc(F)cc1F ?
PriA SSB inh: 20

How did COc1c(C=O)c2c(c(OC)c1OC)-c1ccc(OC)c(=O)cc1C(NC(C)=O)CC2 (centres undefined) do in these assays?
MazEF act: 11; PfHsp40 rescue: 6; PriA SSB inh: -17; PrPC surface inh: 7; PrP 5UTR inh: 58*; PrP UTR cherry: 86*

How did Cc1ccc(Nc2nc(-c3c(C)nc4ncccn34)cs2)cc1 do in these assays?
MazEF act: 19; PfHsp40 rescue: 2; PriA SSB inh: 6; PrPC surface inh: -11; PrP 5UTR inh: 67*; PrP UTR cherry: 89*

Results for COc1ccc(-c2cc3nc4n(c(=O)c3s2)CCC4)cc1 ?
MazEF act: 6; PfHsp40 rescue: 3; PriA SSB inh: -7; PrPC surface inh: -14; PrP 5UTR inh: 35

Results for Clc1ccc(CSc2ccc(-c3ccccn3)nn2)cc1 ?
MazEF act: -2; PfHsp40 rescue: -1; PriA SSB inh: -15; PrPC surface inh: -6; PrP 5UTR inh: -27

Results for Cc1ccoc1C(=O)Nc1ccc(CC(=O)O)cc1 ?
MazEF act: -3; PfHsp40 rescue: 0; PriA SSB inh: -8; PrPC surface inh: -5; PrP 5UTR inh: 64*; PrP UTR cherry: 53*

Results for COc1ccc(-c2cc3nc(C)n(N)c(=O)c3s2)cc1 ?
MazEF act: -1; PfHsp40 rescue: -7; PriA SSB inh: -2; PrPC surface inh: 1; PrP 5UTR inh: 91*; PrP UTR cherry: 92*

Results for CCC(C)(C)c1ccc(Oc2ccc(N)cc2)cc1 ?
MazEF act: -1; PfHsp40 rescue: 0; PriA SSB inh: 10; PrPC surface inh: 7; PrP 5UTR inh: 87*; PrP UTR cherry: 88*

How did Cc1ccc2nc(-c3ccccc3)nn2c1 do in these assays?
MazEF act: 1; PfHsp40 rescue: -1; PriA SSB inh: -14; PrPC surface inh: 3; PrP 5UTR inh: 61*; PrP UTR cherry: inconclusive

How did CCN(CC)C(=O)c1ccc(NC(=O)c2cccc(C(F)(F)F)c2)cc1 do in these assays?
MazEF act: 5; PfHsp40 rescue: -1; PriA SSB inh: -5; PrPC surface inh: -6; PrP 5UTR inh: 78*; PrP UTR cherry: -12

Results for Cc1ccc(S(=O)(=O)CCC(=O)Oc2ccc(-c3nnco3)cc2)cc1 ?
MazEF act: 2; PfHsp40 rescue: 5; PriA SSB inh: 1; PrPC surface inh: -4; PrP 5UTR inh: -9
